Data taken from the supplement of paper PMC6555819.

How the values were obtained:
Assay in all cases: PBM binding z-score (relative to random genomic background probes); higher = stronger binding; sequences stand for … in GC…GCGATTGACAGCGTAGAATGAAGG
[1] = tested on: RARb homodimer (NR concentration 270 nM)
In short: (§1)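 For binding z-scores, the reference was random background probes on custom Agilent 4×180K protein-binding microarrays. These arrays were incubated 1 h with ligand-free nuclear receptor dimers in PBS pH 7.4, 2% milk, 0.02% Triton X-100, 1 mM DTT, 0.2 mg/mL BSA and 0.4 mg/ml salmon testes DNA. Fluorescence was scanned after antibody detection of each partner (one per run) and regression-normalized.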

[2] = tested on: RARg:RXRa (NR concentration 270 nM, RXRa partner concentration 90 nM)
In short: as §1

[3] = tested on: RARg homodimer (NR concentration 270 nM)
In short: as §1

[4] = tested on: RXRa DBDmut IVT, anti-RXR (DBD mutation: RXRa K156A/R161A, NR concentration 90 nM)
In short: as §1

[5] = tested on: RXRa homodimer (NR concentration 180 nM)
In short: as §1

[6] = tested on: THRa:RXRa (NR concentration 90 nM, RXRa partner concentration 90 nM)
In short: as §1

[7] = tested on: THRa homodimer (NR concentration 90 nM)
In short: as §1

[8] = tested on: VDR homodimer (NR concentration 270 nM)
In short: as §1

Sequence | PBM binding z-score [1] | PBM binding z-score [2] | PBM binding z-score [3] | PBM binding z-score [4] | PBM binding z-score [5] | PBM binding z-score [6] | PBM binding z-score [7] | PBM binding z-score [8]
CGCACTAGGTCATTGACAGGACAGTGAATAGTAA | 2.68 | 4.77 | 4.46 | 2.35 | 2.57 | 2.91 | 1.16 | 1.54
CGAAATAGGTCACCAGGACAGTGAAGAGGTTGGA | 3.91 | 5.54 | 5.96 | 0.868 | 5.18 | 3.12 | 0.942 | 0.687
CCTACTGGGCCAAAAAGGCCATTGATGCCGATAA | 0.855 | 0.216 | 0.242 | -0.537 | -0.173 | 0.0885 | -0.514 | -0.0566
ATATGTAGGTTAGGGTCAATCAGAAAGTAGGGAA | 3.59 | 4.12 | 3.71 | 1.23 | 5.05 | 3.83 | 2.6 | 2.43
CGTCCAAGGTCAACAGGTCAGTGAAAGCGACGTG | 5.3 | 7.26 | 7.37 | 3.65 | 6.49 | 4.23 | 2.98 | 2.51
CTAACTAGGTCACCGGAAGGTCAAAGTCCGCATG | 5.66 | 8.24 | 7.39 | 2.16 | 6.18 | 4.48 | 2.98 | 2.9
CCGAGTAGGTTAGGAGGGGGCATTCAGTGCGAAT | 2.05 | 2.89 | 2.76 | 1.76 | 1.87 | 3.46 | 1.44 | 4.12
CGGACTAGGTCAAAGGACAGTGAAAGGCGACGTA | 2.91 | 3.97 | 4.51 | 1.33 | 3.02 | 2.57 | 0.589 | 0.288
TCGATTAGGTTACGGGGGCATTCAGGGATGAAGA | 2.92 | 3.79 | 3.07 | 2.95 | 3.17 | 4.36 | 2.54 | 4.05
ATCGAAAGGTCGTGAGGTGAGTACACAGAAAGGC | 3.12 | 4.77 | 4.06 | 1.6 | 5.77 | 3.39 | 1.68 | 1.92
ATATGTAGGTTAGGGTGATTCAGAAAGTAGGGAA | 1.48 | 0.779 | 0.813 | 0.979 | 1.02 | 2 | 1.65 | 0.713
TCGAGTAGGTTACGGGGGCACTCAGGGATGAAGA | 2.3 | 3.39 | 2.3 | 1.2 | 2.84 | 3.4 | 1.09 | 1.68
GCTTACGGGTCAAAGGTTATGGCATGAATAGAAT | 3.46 | 6.98 | 5.3 | 2.31 | 9.82 | 3.79 | 0.408 | 1.51
ATATGTAGGTCAGGGTCATTCAGAAAGTAGGGAA | 4.5 | 5.21 | 5.33 | 2.58 | 5.76 | 4 | 2.37 | 4.27
ATCGAAAGGTCGACGAGGTGAGAATACACCGTTT | 3.04 | 4.56 | 4.16 | 1.15 | 4.87 | 4.05 | 0.736 | 0.942
CCGAGTAGGTTACGAGGGAGCATTCAGTGCGAAT | 0.337 | 0.625 | 0.53 | 0.00513 | 0.6 | 0.829 | -0.661 | -0.171
CAAGCTAGGTCAAAGGTCAAAGTCGAGCCAACCA | 5.17 | 9.17 | 8.1 | 3.05 | 10.6 | 4.96 | 1.45 | 3.39
TCTAGCAGGCCATAGGGTCACTCAAGAGGTACGG | 3.27 | 3.6 | 2.95 | 0.333 | 3.87 | 3.25 | 1.93 | 1.64
CCTGCTAGTTCATGGTCAGCTAATCTACAGTATG | 0.96 | 0.833 | 1.06 | 2.43 | 0.309 | 0.298 | -0.142 | 1.09
CGTCAAAGTTCAACTAAGGTAACGTATAGCACGC | 4.33 | 5.92 | 6.62 | 4.32 | 4.78 | 5.26 | 1.89 | 4.37
CTATGTATGTTAAGGGGGTCATTCAGTTTGAAAG | 3.92 | 4.71 | 3.61 | 3.03 | 5.44 | 3.91 | 2.88 | 6.32
CCGAGTAGGTTACGCGGGGGCATTCAGTGCGAAT | 2.09 | 3.1 | 2.15 | 1.8 | 2.23 | 4.51 | 0.878 | 3.76
CTATGTAGGTTAAGGGGGTCGTTCAGTTTGAAAG | 2.42 | 2.9 | 2.06 | 1.7 | 2.93 | 2.7 | 1.62 | 4.04
CCTACTGGGCCAATGTCATTGATCAGTCAAAGCA | 0.109 | 0.114 | 0.0827 | -0.907 | -0.139 | -0.112 | -0.837 | -0.862
CCGAGTAGGTTACGGGGGGGCATTCAGTGCGAAT | 3.09 | 4.41 | 4.19 | 2.7 | 2.73 | 4.4 | 3.04 | 4.76
CGTCGGAGGACAACAGGAGGTCAGAGCTGCCAGA | 3.63 | 3.83 | 3.69 | 0.531 | 2.26 | 2.98 | 1.12 | 1.79
CCGAGTAGCTTACGAGGGGGCATTCAGTGCGAAT | 1 | 1.05 | 0.544 | 1.5 | 0.627 | 1.8 | -0.07 | 2.86
TCGAGTAGGTTACGGGGGCATGCAGGGATGAAGA | 2.19 | 3.5 | 2.31 | 1.35 | 2.78 | 3.28 | 0.997 | 1.92
ATATGTAGGTTAGGGTCATTCAAAAAGTAGGGAA | 3.59 | 4.25 | 3.19 | 2.67 | 5.4 | 4.28 | 3.27 | 3.17
